Measured values: ChEMBL document CHEMBL4888484, “Replenishing the malaria drug discovery pipeline: Screening and hit evaluation of the MMV Hit Generation Library 1 (HGL1) against asexual blood stage Plasmodium falciparum ,using a nano luciferase reporter read-out” (2022)
Hit rate of the full screen: of about 4,800 compounds, about 420 (8.8%) showed an effect of 50% or more. Many of the other results were omitted from the sample, so strong results are more common in it than they were.

These compounds were tested on Plasmodium falciparum (assay: Confirmatory screen in NF54 nanoGlo assay, in single point, at 2uM, 72h). Conditions: timepoint 72 hour.
Format: functional, Erythrocyte

| SMILES | % Inhibition |
| --- | --- |
| Cc1cc(C(=O)NC2CC(C)n3ccnc32)nn1C(C)C (configuration not stated) | 58% |
| CCOc1ccccc1N1C(=O)NC(=O)[C@@]2(Cc3cc(C)ccc3N(C)C2)C1=O | -10% |
| Nc1ccc(N2CCN3CCC[C@H]3C2)cc1 | 8% |
| O=C(N1CCN(C(c2ccccc2)c2ccccc2)CC1)C(O)(c1ccccc1)c1ccccc1 | -4% |
| CC1CCNC(=O)C1NC(=O)Nc1ccc(C#N)c(C(F)(F)F)c1 (configuration not stated) | 8% |
| CCC(CC)c1cc([C@H]2CN3CC[C@H]2C[C@@H]3CNS(=O)(=O)Cc2ccccc2)nc(-c2ccncc2)n1 | 63% |
| CNc1snc(C)c1C(=O)N1CCC(C(=O)OC)(c2ccccc2)CC1 | -2% |
| Cc1nc(Cn2nc(C(C)(C)C)oc2=O)oc1C | 0% |
| CC[C@H]1C[N@@]2CC[C@H]1C[C@@H]2COC(=O)Nc1ccccc1 | 3% |
| O=C(NCc1cc(F)cc(F)c1)c1cn(Cc2ccc(F)cc2)nn1 | -15% |
| Cc1ccc2c(c1)CCCN2C(=O)CN1CC=C(c2cnn(C)c2)CC1 | 43% |
| Clc1cccc(CCN[C@H]2CCOC3(CCOCC3)C2)c1 | 7% |
| CCN(CC)CCC1C(=O)N(c2ccccc2)C(=O)N(c2ccccc2)C1=O | 4% |
| C[N+]12CCC(CC1)[C@@H](C(O)(c1cccc(Cl)c1)c1cccc(Cl)c1)C2 | 24% |
| CC(=O)N(C1CCN(Cc2ccccc2)CC1)C1(C(=O)Nc2ccc3[nH]ccc3c2)CCN(C)CC1 | 35% |
| c1cc(-n2cnnn2)ccc1N[C@H]1CN2CCC1CC2 | -14% |
| CN1CC[C@]2(CCN(c3ccnc4ccsc34)C2)C1 | 99% |
| FC1(F)C[C@@H](COc2cccnc2)N(C2CCCCC2)C1 | 3% |
| O=C1C2CCN(CC2)[C@H]1Cc1ccc(Cl)cc1 | 4% |
| COc1ccc(-c2ccccc2N2CCNCC2)c2ccc(C)nc12 | -4% |
| O=C1CO[C@H]2CCN(Cc3cn4ccc(Br)cc4n3)C[C@@H]2N1 | 1% |

| SMILES | % Inhibition |
| --- | --- |
| O=C1N[C@](c2ccccc2)(C(F)(F)F)c2ccc3ccccc3c2O1 | 5% |
| O=C(c1ccccc1)c1cc(Cl)ccc1NC(=O)[C@H]1CC(=O)N(c2ccc(F)cc2)C1 | 85% |
| COc1cccc(CNC(=O)N2CC[C@@H]3CCN(C)C[C@@H]32)n1 | -2% |
| CN1CCC2CCN(C(=O)c3cc(C4CC4)on3)C2C1 (configuration not stated) | 2% |
| CC[C@H]1C[N@@]2CC[C@H]1C[C@@H]2COC(=O)Nc1ccc(C(C)(C)C)cc1 | 4% |
| CCn1nccc1CNCCc1ccccc1 | 4% |
| CN(C)C(=O)CCCn1ccc(NC(=O)C2C(C)(C)C2(C)C)n1 | -18% |
| CC1CN2CCCC2CN1C(=O)c1cc(C2CC2)on1 (configuration not stated) | -17% |
| O=C1N(c2ccccc2)C(=O)C2(Cc3cc(C(F)(F)F)ccc3N3CCC(c4ccccc4)CC32)C(=O)N1c1ccccc1 (configuration not stated) | 4% |
| COc1cc(OCC(=O)N2CCN([C@@H](C)Cc3ccccc3)CC2)cc(OC)c1OC | 8% |
| CCN1CCC[C@H](NC(C2CCC2)C2CCC2)C1 | -3% |
| CC(C)N1CCN(c2nc3nc[nH]c(=O)c3s2)CC1 | 4% |
| CCCCC1(CCCC)C(=O)NC(=Nc2ccc(C)cc2)NC1=O | -18% |
| CC(Cc1ccccc1)NC1CN2CCC1CC2 (configuration not stated) | 1% |
| CCCS(=O)(=O)NC[C@H]1C[C@@H]2CCN1C[C@@H]2c1cc(C(CC)CC)nc(-c2ccncc2)n1 | 18% |
| CCC(CC)c1cc([C@H]2CN3CC[C@H]2C[C@@H]3CO)nc(-c2ccncc2)n1 | 26% |
| O=C1O[C@@H]2CCN(Cc3ccccc3)[C@H]1C2 | -15% |
| COc1cc(=O)c(C(=O)N2CCC3(CC2)OCCO3)nn1-c1ccc(C)cc1 | -5% |
| O=c1c2cc(Cl)ccc2nc(-c2cccnc2)n1-c1ccc(Br)cc1 | 0% |
| COc1ccc(-c2cc([C@H]3CN4CC[C@H]3C[C@@H]4CNC(=O)C3CCCCC3)n(C)n2)cc1OC | -9% |
| CC(=O)N1N=C(c2cccnc2)O[C@H]1c1ccc(F)cc1 | -10% |

| SMILES | % Inhibition |
| --- | --- |
| COC(=O)C(O)(c1ccc2c(c1)C(O)(C(F)(F)F)C(=O)N2C(C)C)C(F)(F)F (configuration not stated) | 8% |
| COc1snc(C(Cl)(Cl)Cl)c1Cl | -2% |
| Cc1ccc(NC(=O)N2CCC(=O)CC2)cc1Br | -4% |
| CC(C)c1nc(CC(=O)N2CCN(Cc3nnc4n3CCCCC4)CC2)cs1 | -12% |
| Cn1cc(/C=C2\CC3C4CCC5CCCCC5(C)C4CCC3(C)C2O)cn1 (configuration not stated) | 0% |
| Clc1ccc(C2CC(c3cccnc3)Nc3nnnn32)cc1 (configuration not stated) | -10% |
| CC1CCCCC1N1CCN(C(=O)COc2ccc(Br)cc2)CC1 (configuration not stated) | 3% |
| CCCC(=O)N(C1=CC2CCC(C1)N2C)c1ccccc1 (configuration not stated) | 1% |
| CN1CCN(CCO[C@@H](c2cccc(Cl)c2)c2ccccc2Cl)CC1 | 0% |
| Cc1cccc(CN(C)C)c1OC(=O)N(C)C | -9% |
| C=CCCC(CN1C[C@H]2CC=CC[C@H]2C1)Oc1ncc(F)cn1 (some centres not stated) | 77% |
| CN(C)S(=O)(=O)Nc1cccc(OC(=O)N2CCOCC2)c1 | -10% |
| Cc1ccc(C(O)(c2ccc(C)c(C)c2)[C@H]2C[N@]3CC[C@@H]2CC3)cc1C | 6% |
| Cc1cc(C(F)(F)F)c2c(C(N)=O)cn(C(C)(C)C)c2n1 | 2% |
| CCC1(CC)C(=O)N(CN2CCCC2=O)C(=O)N(CN2CCCC2=O)C1=O | -17% |
| Cn1nc(OC(=O)Nc2ccccc2)cc1C(F)(F)F | 6% |
| c1cc(N2CC[C@@]3(CCCNC3)C2)c2sccc2n1 | 99% |
| COC(=O)[C@H]1CN(Cc2noc(C)n2)C[C@@H]1c1ccc(F)cc1F | -20% |
| Cc1cc(=O)c(OCC(=O)N2CCN([C@@H](c3ccccc3)c3ccc(Cl)cc3)CC2)c[nH]1 | 63% |
| O=S(=O)(NC12CCCC1CNC2)c1onc(C2CC2)c1Cl (configuration not stated) | 95% |
